The text below walks through data of PubChem BioAssay.

Assay [1] deals with Plasmodium falciparum Sir2 (PF13_0152, Sir2A). The experiment in a line: Plasmodium falciparum Sir2A binding compounds – biochemical, small-molecule microarray, 635 nm fluorescence, primary screen (AID 1098).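 Also: score merges spot fluorescence intensity with its signal-to-noise ratio.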 Conditions: fluorescence 635 nm, higher = more signal.
A short description of assay [2]: probe aDKK1 binding to arrayed compounds – biochemical, biotinylated probe, 635/667 nm fluorescence, primary screen (AID 1099).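 Also: score merges 667nm spot fluorescence with signal to noise across triplicate slides; reference of the scale not given here.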 Conditions: small-molecule microarray, higher = more signal.
The nature of assay [3]: probe aCHRDL2 binding to arrayed compounds – biochemical, biotinylated probe, 635/667 nm fluorescence, primary screen (AID 1100). Conditions: small-molecule microarray, higher = more signal.
Assay [4] can be described thus: change in splice reporter luminescence, either direction, cell-based, HEK293, spliceosome inhibition project, primary screen (AID 1101).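 Also: HEK293 cells carrying a splicing-competent luciferase reporter gene; test concentration not given here.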 Conditions: HEK293 splicing luciferase reporter, 24 h, higher = more signal, called active from +8 up or from −8 down. Background: In a reporter assay the amount or activity of a reporter protein is the signal.
Assay [5] deals with Fibroblast growth factor 10 (Homo sapiens) (UniProt O15520). The experiment in a line: compounds binding fibroblast growth factor 10 – biochemical, small-molecule microarray, 635 nm fluorescence, primary screen (AID 1102). Conditions: FGF10 binding, fluorescence 635 nm, higher = more signal.
Assay [6] has as its system glycogen synthase kinase-3 (GSK3A per assay name; protocol says GSK3B). The assay can be described thus: compounds binding glycogen synthase kinase-3 – biochemical, small-molecule microarray, 635 nm fluorescence, GSK3A, primary screen (AID 1103). Also: the record names both GSK3A and GSK3B. Conditions: fluorescence 635 nm, higher = more signal.
The target in assay [7] is Epidermal growth factor receptor (Homo sapiens) (UniProt P00533). The assay can be described thus: compounds binding epidermal growth factor receptor – biochemical, small-molecule microarray, 635 nm fluorescence, primary screen (AID 1104).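 Also: score merges 667 nm emission intensity with spot signal to noise over triplicate slides.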 Conditions: EGFR binding, higher = more signal.
Assay [8] deals with Follistatin-related protein 3 (Homo sapiens) (UniProt O95633). The experiment in a line: compounds binding follistatin-related protein 3 – biochemical, small-molecule microarray, 635 nm fluorescence, primary screen (AID 1105).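 Also: score merges emission near 667 nm and signal to noise per printed spot across three slides.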 Conditions: FSTL3 binding, higher = more signal.
Assay [9] addresses Dickkopf-related protein 1 (Homo sapiens) (UniProt O94907). The experiment in a line: small molecules binding DKK1 protein – biochemical, small-molecule microarray, 635 nm fluorescence scan, primary screen (AID 1106).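 Also: score merges emission near 667 nm with signal to noise over three replicate slides.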 Conditions: higher = more signal.
Assay [10] concerns Inhibin beta A chain (activin A). The experiment in a line: small molecules binding activin A – biochemical, small-molecule microarray, 635 nm fluorescence scan, primary screen (AID 1107).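 Also: mouse activin A protein probed at 4.33 µg/mL on printed slides; score merges bound-protein fluorescence near 667 nm with spot signal-to-noise.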 Conditions: INHBA, higher = more signal.

Active and inactive are the calls of the source.

Fibroblast growth factor 10 (Homo sapiens), sequence (O15520 whole entry, looked up): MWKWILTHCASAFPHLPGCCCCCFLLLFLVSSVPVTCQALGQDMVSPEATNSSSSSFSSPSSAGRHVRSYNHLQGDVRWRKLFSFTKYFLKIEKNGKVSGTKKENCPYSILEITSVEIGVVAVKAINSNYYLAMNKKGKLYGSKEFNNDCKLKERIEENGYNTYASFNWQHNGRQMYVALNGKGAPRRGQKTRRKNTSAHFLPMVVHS
Follistatin-related protein 3 (Homo sapiens), sequence (O95633 whole entry, looked up): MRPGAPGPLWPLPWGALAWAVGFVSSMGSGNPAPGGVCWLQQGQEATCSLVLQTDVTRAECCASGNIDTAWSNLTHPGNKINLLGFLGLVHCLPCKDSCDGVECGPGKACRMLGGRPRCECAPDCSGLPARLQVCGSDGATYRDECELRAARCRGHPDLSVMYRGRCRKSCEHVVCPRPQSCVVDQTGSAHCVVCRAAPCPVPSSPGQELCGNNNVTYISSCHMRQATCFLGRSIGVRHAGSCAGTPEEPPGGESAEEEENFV
Epidermal growth factor receptor (Homo sapiens), sequence (P00533 whole entry, looked up): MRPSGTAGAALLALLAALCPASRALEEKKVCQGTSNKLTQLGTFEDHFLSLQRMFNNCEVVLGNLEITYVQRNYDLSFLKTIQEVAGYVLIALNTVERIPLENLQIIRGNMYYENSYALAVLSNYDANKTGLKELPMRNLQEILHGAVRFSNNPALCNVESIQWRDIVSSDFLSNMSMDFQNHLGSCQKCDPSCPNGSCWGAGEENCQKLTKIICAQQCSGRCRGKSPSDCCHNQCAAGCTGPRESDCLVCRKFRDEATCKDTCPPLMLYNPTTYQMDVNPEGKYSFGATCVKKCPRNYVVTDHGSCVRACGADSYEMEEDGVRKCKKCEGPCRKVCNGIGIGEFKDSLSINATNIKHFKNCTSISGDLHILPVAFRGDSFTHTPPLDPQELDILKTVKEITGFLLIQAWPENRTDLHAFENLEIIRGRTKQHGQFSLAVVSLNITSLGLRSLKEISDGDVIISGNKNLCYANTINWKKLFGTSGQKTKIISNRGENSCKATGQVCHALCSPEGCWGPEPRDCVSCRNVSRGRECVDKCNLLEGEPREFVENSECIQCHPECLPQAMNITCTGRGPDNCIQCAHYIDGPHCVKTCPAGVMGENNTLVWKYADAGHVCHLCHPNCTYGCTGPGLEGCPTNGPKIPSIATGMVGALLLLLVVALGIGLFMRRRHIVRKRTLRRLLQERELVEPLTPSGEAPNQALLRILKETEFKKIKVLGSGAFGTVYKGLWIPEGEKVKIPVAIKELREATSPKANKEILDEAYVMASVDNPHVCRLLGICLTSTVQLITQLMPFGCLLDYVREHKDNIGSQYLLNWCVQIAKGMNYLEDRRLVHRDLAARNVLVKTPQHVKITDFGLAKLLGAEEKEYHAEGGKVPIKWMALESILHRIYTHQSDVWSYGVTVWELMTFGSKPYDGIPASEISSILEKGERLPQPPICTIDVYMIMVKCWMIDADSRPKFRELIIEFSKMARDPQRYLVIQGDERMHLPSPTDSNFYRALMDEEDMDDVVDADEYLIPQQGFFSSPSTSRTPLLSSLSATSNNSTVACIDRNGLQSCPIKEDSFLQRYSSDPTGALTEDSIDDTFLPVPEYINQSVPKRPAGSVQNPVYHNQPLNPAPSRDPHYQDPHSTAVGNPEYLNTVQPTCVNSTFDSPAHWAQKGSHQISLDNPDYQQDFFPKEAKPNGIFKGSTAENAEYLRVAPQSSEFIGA
Dickkopf-related protein 1 (Homo sapiens), sequence (O94907 whole entry, looked up): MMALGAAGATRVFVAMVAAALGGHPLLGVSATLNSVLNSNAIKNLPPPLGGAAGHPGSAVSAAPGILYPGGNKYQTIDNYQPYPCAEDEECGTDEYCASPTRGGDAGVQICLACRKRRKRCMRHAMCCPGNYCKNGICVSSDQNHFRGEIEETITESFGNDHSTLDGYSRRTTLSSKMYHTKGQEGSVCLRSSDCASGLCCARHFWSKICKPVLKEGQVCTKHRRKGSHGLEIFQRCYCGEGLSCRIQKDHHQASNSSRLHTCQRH

Consider `O=C1C2C=CC(C(O)C(c3ccccc3)c3ccccc3)N(Nc3ccccc3)C2C(=O)N1c1ccccc1` (stereo not given), for which the composite z-score in assay [1] came out at 1.46; in assay [2], 0.467; in [3], 0.741; in assay [5], 0.68; in assay [6], 1.32; in assay [7] it was 0.385. Besides, the composite z-score was 1.44 in [8], -0.42 in assay [9] and 0.221 in [10]. Also, in assay [4], the z-score is -0.384 (inactive).
On to `CCCCN1CC=CC23O[C@@H]4C=CCOC(=O)[C@@H]4[C@H]2C(=O)N(CCO)[C@@H]3C1=O` (stereo not given in full), for which the composite z-score in [1] was 1.58; in assay [2], 0.125; in assay [3], 0.537; in [5], -1.25; in assay [6], -0.641; in [7], -1.54. Further, the composite z-score in [8] was -1.24; in [9], -1.58; in assay [10] it was -0.112. Besides, the z-score in assay [4] is 0.499 (inactive).
For `O=C1c2ccccc2[C@](Cc2ccccc2I)(C(=O)O)[C@H](c2ccc(CO)cc2)N1Cc1ccccc1`, the composite z-score was 1.39 in [1]; 0.486 in assay [2]; 0.736 in [3]; -0.011 in assay [5]; -0.0481 in [6]; -0.964 in [7]. Besides, the composite z-score in assay [8] is -0.509; in assay [9], -0.69; in [10], -0.309. Also, the z-score in [4] is 0.188 (inactive).
On to `CCCC[C@H]1OB(O)C[C@H]2C1=C(C)C[C@H]1C(=O)C=CC(=O)[C@H]12`, for which the composite z-score was 0.559 in assay [1]; -0.257 in assay [2]; -0.722 in assay [3]; 0.845 in assay [5]; 0.827 in assay [6]; 0.475 in assay [7]. Besides, the composite z-score was determined as 0.799 in assay [8], 0.664 in assay [9] and 0.852 in assay [10]. Besides, the z-score in [4] is 1.04 (inactive).
With `COC(=O)[C@@]1(Cc2ccc(F)cc2)[C@H]2c3cc(C(=O)N4CCCC4)n(CCO)c3C[C@H]2CN1C(=O)c1ccccc1`, the composite z-score in assay [1] was 1.33; in assay [2], 0.532; in assay [3], 0.977; in assay [5], 0.597; in assay [6], -0.166; in assay [7], -0.244. Also, the composite z-score in assay [8] was -0.479; in assay [9] it was -0.572; in assay [10], 0.671. For the same compound, the z-score in assay [4] is -0.495 (inactive).
Take `NC(=O)NCC#Cc1ccc2c(c1)[C@]1(C(=O)N2)[C@H](C(=O)Nc2nc3ccccc3s2)[C@H]2C(=O)O[C@H](c3ccccc3)[C@H](c3ccccc3)N2[C@@H]1c1ccc(OCCO)cc1`: the composite z-score in assay [1] was -0.478; in assay [2], 0.738; in [3], 1.13; in assay [5], 0.253; in [6] it was -0.95; in assay [7] it was 0.0294. Also, the composite z-score was 0.559 in assay [8], -0.52 in assay [9] and 0.765 in [10]. In [4], the z-score is 1.37 (inactive).
For `COCCCNC(=O)[C@@H]1c2ccccc2C(=O)N(C2CCCCC2)[C@H]1c1ccc(CO)cc1`, the composite z-score in assay [1] is 1.2; in assay [2] it was 0.164; in assay [3] it was 0.864; in assay [5] it was -0.779; in assay [6], -1.82; in assay [7] it was -1.22. Also, the figures for the composite z-score in assay [8], in assay [9] and in assay [10] were -0.849, -1.54 and -0.0501, respectively. In addition, the z-score in assay [4] was 0.0373 (inactive).
With `CC(C)CNC(=O)[C@@H]1c2ccccc2C(=O)N(CC23CC4CC(CC(C4)C2)C3)[C@H]1c1ccc(CO)cc1`, the composite z-score in [1] is 0.248; in [2], 0.031; in assay [3], 0.446; in assay [5] it was 0.124; in [6], 1.02; in [7], 0.0591. In addition, the composite z-score in assay [8] was 0.777; in assay [9] it was -0.0314; in assay [10], 0.471. In addition, the z-score in [4] was -1.46 (inactive).
Take `C=C(/C(=C/C[C@@H](OC(C)=O)c1ccccc1OCCO)c1cc(C(=O)OC)ccc1OC)C(C)C`: the composite z-score in [1] was 1.08; in assay [2], -0.114; in assay [3] it was -0.242; in assay [5], 0.419; in assay [6] it was 0.115; in [7], -0.209. The composite z-score in assay [8] is -0.0844; in assay [9], 0.0006; in assay [10], 0.772. For the same compound, in assay [4], the z-score is 0.314 (inactive).
On to `COCCCNC(=O)[C@@]1(Sc2ccc(C)cc2)CC(=O)N(C2CCCCC2)[C@@H]1c1ccc(CO)cc1I`, for which the composite z-score in assay [1] is 1.06; in assay [2], 0.79; in [3] it was 0.629; in assay [5], 1.01; in assay [6] it was 1.28; in [7], 0.549. In addition, the figures for the composite z-score in assay [8], in assay [9] and in assay [10] were 1.38, 0.216 and -0.148, respectively. Besides, the z-score in assay [4] was -0.924 (inactive).
As for `COC(=O)[C@@]1(Cc2ccc(OC)cc2)[C@H]2c3cc(C(=O)N4CCCC4)n(CCc4ccc(OC)c(Br)c4)c3C[C@H]2CN1C(=O)c1ccccc1`, the composite z-score is 1.31 in [1]; 0.801 in [2]; 0.904 in [3]; 0.714 in assay [5]; -0.199 in [6]; 0.0993 in assay [7]. Further, the composite z-score in assay [8] is -0.457; in assay [9], -0.858; in [10], 1.03. Besides, the z-score in assay [4] was -0.947 (inactive).
In the case of `COCCOC(=O)N1C(=O)[C@@]2(c3cc(C#CC4=CCCCC4)ccc31)[C@H](C(=O)N1CCc3cc(OC)c(OC)cc3C1)[C@H]1C(=O)O[C@H](c3ccccc3)[C@H](c3ccccc3)N1[C@@H]2c1ccc(O)cc1`, the composite z-score in assay [1] was 1.04; in assay [2], 0.26; in [3] it was -0.0061; in assay [5], 0.438; in [6], 1.12; in [7], 1.32. Besides, the composite z-score in [8] came to 0.583; in assay [9], 0.391; in assay [10], 0.732. For the same compound, in assay [4], the z-score is -0.258 (inactive).
As to `CC(C)(C)OC(=O)CC[C@]1(C(N)=O)N=C(c2ccc(OCCCO)cc2)O[C@H]1c1ccccc1CN=[N+]=[N-]`, the composite z-score was 1.62 in assay [1]; 1.11 in [2]; 1.2 in assay [3]; 1.44 in [5]; 1.28 in assay [6]; -0.643 in assay [7]. The composite z-score in [8] was 0.0115; in assay [9] it was -0.395; in assay [10] it was 0.0976. For the same compound, in assay [4], the z-score is -0.26 (inactive).
Take `C/C=C/CN(C(=O)C#Cc1ccccc1)[C@H](CO[Si](C)(C)C(C)(C)C)c1ccccc1`: the composite z-score is -0.435 in assay [1]; -0.65 in assay [2]; -0.169 in assay [3]; -1.27 in [5]; -0.0745 in assay [6]; -1.37 in [7]. The composite z-score is -1.44 in [8], -0.72 in assay [9] and 1.19 in assay [10]. For the same compound, the z-score in assay [4] was -3.21 (inactive).
Regarding `O=C1OCCC=C[C@H]2OC34C=CCN(c5ccc(Cl)cc5)C(=O)[C@H]3N(CCO)C(=O)[C@@H]4C12` (stereo not given in full), the composite z-score in assay [1] was -0.358; in assay [2], -0.208; in [3], 0.266; in assay [5], -0.45; in [6], -0.695; in assay [7], -0.723. Also, the composite z-score in assay [8] is -0.683; in assay [9] it was -0.568; in assay [10] it was -1.16. Moreover, the z-score in assay [4] is -0.343 (inactive).
As for `CC(C)C(=C=CC[C@@H](O)c1ccc(OCCO)cc1)CCO`, the composite z-score in [1] is 0.959; in [2] it was -0.233; in assay [3], 0.0776; in assay [5], 0.688; in assay [6] it was -0.579; in [7], -0.395. In addition, the composite z-score in [8] is 0.196; in assay [9] it was -0.117; in assay [10], 0.516. In addition, the z-score in assay [4] is -0.35 (inactive).
